Shown are actives, neighbours in structure and some others; about 8% of the full set was active somewhere.
KB-V1 MDR tox: KB-V1 MDR subline cytotoxicity | 400,000 tested, 3.4% active | Potency, µM (highest dose often 46.1 µM), most hits filed as cytotoxic | KB-V1 MDR cells viability, CellTiter-Glo, 72 h; also: % is scaled to controls: 0 for no effect and ±100 for the full control effect; nearly all actives have a fitted effect of over 60% in size
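In this primary screen, KB-V1 cells overexpressing P-gp are incubated with library compounds (lowest to highest concentration) for 72 h at 37 degrees C before a luminescent ATP viability read.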
MCF10A rereplic: DNA re-replication induction in MCF 10a cells; MCF 10A DNA re-replication, Hoechst nuclear intensity, 48 h; Potency, µM (doses to about 46.1 µM), for inactives: at the top dose activity, positive = re-replication, most hits filed as activators; 350,000 tested, 2.9% active; AID 624296; also: % of control where 0% means no effect; nearly all actives have a fitted effect of over 50% in size
HT1080NT lethal: kills 2HG-producing HT-1080-NT fibrosarcoma cells. Potency, µM (doses to about 46.1 µM), for inactives: top-dose activity, negative = less viability, hits mostly cytotoxic. HT-1080-NT fibrosarcoma viability, CellTiter-Glo ATP luminescence, 48 h. 360,000 tested, 1.6% active;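 also: NT is the 2HG producing partner of a matched IDH1 knockdown line; 0% = DMSO-treated cells and -100% = media-only wells without cells; nearly all actives have a fitted effect of over 55% in size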
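A 48-hour cytotoxicity screen used HT-1080-NT cells plated 2 hours before compound delivery. ATP-based CellTiter-Glo luminescence measured viability, normalized to DMSO and no-cell controls.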
HT1080 IDH1KD tx: toxicity to HT-1080 IDH1 knockdown cells (counter line). HT-1080 IDH1 knockdown viability, ATP luminescence, 48 h. Potency, µM (highest dose often 46.1 µM), for the others: at the highest dose activity, negative = toxicity, actives largely listed as cytotoxic. 360,000 tested, 2% active. AID 686971;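 also: 0% = DMSO wells and -100% = cell-free medium wells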
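CellTiter-Glo luminescence after 48 h compound exposure at 37 degrees C of IDH1-knockdown HT-1080 cells in 5% FBS RPMI. %Activity scaled between DMSO wells and cell-free media wells, with curves fitted and assigned curve classes.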
SW480 rereplic: inducers of DNA re-replication in SW480 colon cancer cells. SW480 DNA re-replication, Hoechst DNA content imaging, 48 h. Potency, µM (doses to about 46.1 µM), inactives show top-dose re-replication activation, hits mostly activators. 340,000 tested, 1.8% active; also: % of control where 0% means no effect; nearly all actives have a fitted effect of over 55% in size
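DNA re-replication was detected as more nuclei of elevated Hoechst intensity after 48 hr exposure to compound (23 nL pinned per well of 250 cells).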
KB-3-1 tox: kills parental KB-3-1 adenocarcinoma cells; AID 1347075; Potency, µM (series often up to 46.1 µM), usual class: cytotoxic; KB-3-1 viability, CellTiter-Glo ATP luminescence, 72 h; 400,000 tested, 1.4% active; also: % is scaled to controls: 0 for no effect and ±100 for the full control effect; nearly all actives have a fitted effect of over 60% in size
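Cytotoxicity in the drug-sensitive parental line KB-3-1 was scored as loss of CellTiter-Glo luminescence following 72 h incubation with compound. Values come from curve fitting of normalized concentration-response data.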
* = called active by the depositor; i = inactive; u = inconclusive; x = no result shown. Calls follow the shape of the dose curve; as a rule, active = well fitted curve in the direction sought with a large enough effect; inconclusive = small, poorly fitted or top-dose-only effect, or another doubt; inactive = no such curve, though single readings can be large; an effect the other way counts as inactive or inconclusive. Potency is read from the fitted curve at half-maximal effect.

SMILES | KB-V1 MDR tox | MCF10A rereplic | HT1080NT lethal | HT1080 IDH1KD tx | SW480 rereplic | KB-3-1 tox
COC(=O)CCCCCn1c(-c2ccccc2)cn2c3c(=O)n(C)c(=O)n(C)c3nc12 | i | x | x | x | x | i
CC(=O)Nc1ccc(C(=O)OCc2ccc(Br)cc2)cc1 | 18.4µM* | u | -6.0% | -0.4% | 4.3% | i
Cc1nc(SCC(=O)N2CCCCCC2)c2c(=O)n(C)c(=O)n(CC(C)C)c2n1 | i | u | u | -10.0% | 0.0% | u
Cc1ccc(Cc2c(C3CCCCC3)nc3c(C)cc(Br)cn23)cc1 | i | x | -10.9% | -19.3% | x | i
CCOC(=O)N1CCN(C(=S)NCCOC)CC1 | i | -6.9% | -4.9% | -5.0% | -8.9% | i
O=C(NC(=S)Nc1ccc(S(=O)(=O)N2CCCC2)cc1)c1cccs1 | 10.3µM* | -2.7% | 0.3% | 1.0% | 24.8% | i
O=c1[nH]c(=O)n(Cc2ccccc2)c2nc(-c3ccc(Oc4ccc(F)cc4)c([N+](=O)[O-])c3)n(CCO)c12 | u | u | 20.6µM* | u | -55.2% | u
COc1cc2nc(N3CCCN(C)CC3)nc(OC3CCN(C)CC3)c2cc1OC | i | x | x | x | x | i
CC(=O)c1ccc(-n2nnnc2SCC(=O)NC2CCCCC2)cc1 | i | -27.4% | -15.9% | -17.4% | -20.9% | i
CCN(CC1CCCO1)C(=O)c1cc(COc2cc(C)c(Cl)c(C)c2)on1 (stereo not given) | i | u | 0.9% | -0.4% | -1.5% | i
CCOC(=O)C1=C(CN2CCN(c3ccccc3)CC2)NC(=O)NC1c1ccc(C)cc1 (stereo not given) | i | x | x | x | x | i
COC(=O)COc1ccc(Oc2nc(NC(C)(C)C)nc(N3CCOCC3)n2)nn1 | i | x | x | x | x | i
O=C(NCc1ccncc1)c1nc(-c2ccc(C(F)(F)F)cc2)no1 | u | 1.4% | -9.8% | u | -3.5% | u
CC1(C(=O)NS(=O)(=O)c2ccc(Cl)cc2)CCN1C(=O)c1ccccc1 (stereo not given) | u | x | 3.8% | 7.1% | x | i
O=C(/C=N/O)NCc1cccnc1 | i | 14.6µM* | 0.0% | 17.4% | 13µM* | i
COc1ccc(N2CCN(C(=O)c3nc(SC)ncc3Cl)CC2)cc1 | i | x | x | x | x | i
C#CCNC(=O)C[C@@H]1C[C@@]2(C(=O)OC)CC(C)(C)CC=C2N(Cc2cccc3ccccc23)C1=O | 23.1µM* | x | u | u | x | u
CCOC(=O)/C=C/[C@H]1CC(c2ccccc2)(c2ccccc2)CO1 | i | u | 0.0% | 0.5% | -2.8% | i
CCOc1ccc(/C=C2\SC(=S)N(CCCC(=O)NCCCN3CCOCC3)C2=O)cc1 | i | u | u | 16.4µM* | 16.4µM* | i
Cc1ccc(C)c(N2CCN(C(=O)CC3Sc4ccccc4NC3=O)CC2)c1 (stereo not given) | 16.4µM* | u | u | u | 6.0% | u
CCCN(CCC)C(=O)CC(c1ccccc1)c1ccc(C)cc1O (stereo not given) | 7.31µM* | -3.3% | -3.0% | u | 3.0% | i
COc1ccc(Cn2c(-c3ccc(C)cc3)c[n+]3ccccc23)cc1 | i | u | 4.11µM* | 1.16µM* | -2.3% | 3.26µM*
C/C(=N/NC(=O)c1ccc(C)nc1)c1ccc2c(c1)CCCC2 | 10.3µM* | u | 16.4µM* | 23.1µM* | u | u
COC(=O)c1c(-c2ccc(N(C)C)cc2)sc2ccc(OC)cc12 | i | u | u | -3.4% | 14.6µM* | i
O=C1C(=NO)CCc2ccccc21 | i | 19.8% | -14.7% | u | 20.6µM* | u
CN(C)CCNc1ccc2nnn3c4ccc(O)cc4c(=O)c1c23 | u | 7.0% | 23.1µM* | 20.6µM* | 9.0% | 7.31µM*
Cc1ccc(S(=O)(=O)N2CCN(C(=O)Cc3ccc4c(c3)OCCO4)CC2)cc1C | 4.11µM* | -3.5% | -5.3% | -6.7% | 1.5% | i
O=C(Cn1cc([N+](=O)[O-])cn1)Nc1nc2ccccc2s1 | i | 20.6µM* | -1.6% | 15.9% | u | i

Screens: PubChem BioAssay, National Center for Advancing Translational Sciences (NCATS)
